# Assay results published in the supplement of paper PMC8975748.
# Counter-ions that a name gives are not always drawn.
# Tested on: Saccharomyces cerevisiae BY4741 SeMeCo community
# Assay: z-score of subpopulation abundance vs DMSO median, subpopulation auxotrophic for HLUM; higher = larger share of this subpopulation than in DMSO controls
# Details: 10 µM; 24 h; SM minimal medium; subpopulation (auxotrophy): HLUM
# Protocol: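 Fluorescent four-plasmid SeMeCo (self-establishing metabolically cooperating S. cerevisiae BY4741 community; plasmids pH-mRuby2, pL-mWasabi, pU-eCFP, pM-TagRFP657) was grown 24 h in minimal SM medium with each Selleck FDA-approved drug at 10 µM in 384-well plates. Cells were fixed and imaged by high-content confocal microscopy. For each auxotrophic subpopulation (and the prototroph), a z-score gives the deviation from the DMSO vehicle-control population median.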
row,Compound,z-score of subpopulation abundance
1,CNC1CCCN(c2c(F)cc3c(=O)c(C(=O)O)cn(C4CC4)c3c2OC)C1 (stereo not given) [Balofloxacin],-0.35
2,COc1ccc2c(c1)c(CC(=O)O)c(C)n2C(=O)c1ccc(Cl)cc1 [Indomethacin],-0.35
3,CN[C@@H]1[C@H](O[C@H]2[C@H](O[C@H]3[C@H](O)[C@@H](O)[C@H](NC(=N)N)[C@@H](O)[C@@H]3NC(=N)N)O[C@@H](C)[C@]2(O)CO)O[C@@H](CO)[C@H](O)[C@H]1O [Dihydrostreptomycin sulfate],0.3
4,Oc1c(I)cc(Cl)c2cccnc12 [Clioquinol],22.7
5,C#CCN(C)Cc1ccccc1 [Pargyline hydrochloride],0.1
6,C[C@]12CCC3=C4CCC(=O)C=C4CC[C@H]3[C@@H]1CC[C@@]2(O)CC#N [Dienogest],-0.14
7,CC(=O)OC(C)C[N+](C)(C)C (stereo not given) [Methacholine chloride],0.95
8,CC(C)c1nc(N(C)S(C)(=O)=O)nc(-c2ccc(F)cc2)c1/C=C/[C@@H](O)C[C@@H](O)CC(=O)O [Rosuvastatin Calcium],0.9
9,C=C[C@H]1CN2CC[C@H]1C[C@@H]2[C@@H](O)c1ccnc2ccc(OC)cc12 [Quinidine sulfate],2.36
10,CN1CCCN=C1/C=C/c1cccc(O)c1 [Oxantel Pamoate],-0.41
11,O=C(O)c1cccnc1Nc1cccc(C(F)(F)F)c1 [Niflumic acid],-0.43
12,CCCCCCCCN=c1ccn(CCCCCCCCCCn2ccc(=NCCCCCCCC)cc2)cc1 [Octenidine Dihydrochloride],58.5
13,CC(C)(C)CC(C)(C)c1ccc(OCCOCC[N+](C)(C)Cc2ccccc2)cc1 [Benzethonium Chloride],0.07
14,CN(C)[C@@H]1C(=O)C(C(N)=O)=C(O)[C@@]2(O)C(=O)C3=C(O)c4c(O)ccc(Cl)c4[C@@H](O)[C@H]3C[C@@H]12 [Demeclocycline HCl],-0.17
15,CCOC(=O)C1=C(C)NC(C)=C(C(=O)OC)C1c1cccc(Cl)c1Cl (stereo not given) [Felodipine],-1.13
16,CC(=O)[C@@]1(O)CC[C@H]2[C@@H]3C[C@H](C)C4=CC(=O)CC[C@]4(C)[C@H]3CC[C@@]21C [Medroxyprogesterone],0.34
17,Cc1cccc(Nc2ccccc2C(=O)O)c1C [Mefenamic Acid],-0.2
18,CN1C[C@@H]2C[C@H]1CN2c1cc2c(cc1F)c(=O)c(C(=O)O)cn2C1CC1 [Danofloxacin Mesylate],-0.14
19,CS(=O)(=O)c1ccc(C2=C(c3ccccc3)C(=O)OC2)cc1 [Rofecoxib],0.43
20,CC(C)[C@H](N)C(=O)OCCOCn1cnc2c(=O)nc(N)[nH]c21 [Valaciclovir HCl],-0.14

row,Compound,z-score of subpopulation abundance
1,Cc1cccc(C#Cc2ccccc2)n1,-0.82
2,CCCCCCCCOc1ccccc1C(=O)Nc1ccc(C(=O)OCC[N+](C)(CC)CC)cc1 [Otilonium Bromide],12.2
3,CO/N=C(\C(=O)N[C@@H]1C(=O)N2C(C(=O)[O-])=C(C[n+]3cccc4c3CCC4)CS[C@H]12)c1csc(N)n1 [Cefpirome sulfate],0.23
4,Nc1ccc(S(=O)(=O)Nc2ncccn2)cc1 [Sulfadiazine],1.03
5,C[C@]12CC[C@@H]3c4ccc(O)cc4C[C@@H](CCCCCCCCC[S+]([O-])CCCC(F)(F)C(F)(F)F)[C@H]3[C@@H]1CC[C@@H]2O (stereo not given in full) [Fulvestrant],1.35
6,O=c1[nH]cnc2c1ncn2[C@@H]1O[C@H](CO)[C@@H](O)[C@H]1O [Isoprinosine],-0.65
7,"CO[C@H]1C[C@@H]2CC[C@@H](C)[C@@](O)(O2)C(=O)C(=O)N2CCCC[C@H]2C(=O)O[C@H]([C@H](C)C[C@@H]2CC[C@@H](OP(C)(C)=O)[C@H](OC)C2)CC(=O)[C@H](C)/C=C(\C)[C@@H](O)[C@@H](OC)C(=O)[C@H](C)C[C@H](C)/C=C/C=C/C=C/1C [Ridaforolimus (Deforolimus, MK-8669)]",21.4
8,CCCCCCCN(CC)CCCC(O)c1ccc(NS(C)(=O)=O)cc1 (stereo not given) [Ibutilide Fumarate],-0.72
9,Cc1nc(Nc2ccc(F)cc2)nc(N2CCc3ccccc3C2C)c1C (stereo not given) [Revaprazan Hydrochloride],0.14
10,Cc1c(OCC(F)(F)F)ccnc1C[S@@+]([O-])c1nc2ccccc2[nH]1 [Dexlansoprazole],-0.54
11,CC(C)[C@H](N)C(=O)OCC(CO)OCn1cnc2c(=O)[nH]c(N)nc21 (stereo not given in full) [Valganciclovir HCl],-0.35
12,OC(CCCN1CCCCC1)(c1ccccc1)c1ccccc1 [Diphenidol HCl],-0.39
13,O=C1CN2Cc3c(ccc(Cl)c3Cl)N=C2N1 [Anagrelide HCl],0.12
14,CO/N=C1\C[C@]2(C[C@@H]3C[C@@H](C/C=C(\C)C[C@@H](C)/C=C/C=C4\CO[C@@H]5[C@H](O)C(C)=C[C@@H](C(=O)O3)[C@]45O)O2)O[C@H](/C(C)=C/C(C)C)[C@H]1C [Moxidectin],-0.1
15,CN(C)CCCN1c2ccccc2Sc2ccccc21 [Promazine hydrochloride],0.6
16,CC[C@@H]1/C=C(\C)C[C@H](C)C[C@H](OC)[C@H]2O[C@@](O)(C(=O)C(=O)N3CCCC[C@H]3C(=O)O[C@H](/C(C)=C/[C@@H]3CC[C@@H](O)[C@H](OC)C3)[C@H](C)[C@@H](O)CC1=O)[C@H](C)C[C@@H]2OC [Ascomycin (FK520)],2.95
17,CCCCCC(=O)O[C@]1(C(C)=O)CC[C@H]2[C@@H]3CCC4=CC(=O)CC[C@]4(C)[C@H]3CC[C@@]21C [Hydroxyprogesterone caproate],0.74
18,CC1(C)S[C@@H]2[C@H](NC(=O)[C@H](N)c3ccc(O)cc3)C(=O)N2[C@H]1C(=O)O [Amoxicillin trihydrate],-0.21
19,O=C1C(CC[S+]([O-])c2ccccc2)C(=O)N(c2ccccc2)N1c1ccccc1 (racemic) [(+/-)-Sulfinpyrazone],-0.47
20,CC1=Nc2ccc(Cl)cc2S(=O)(=O)N1 [Diazoxide],-1.32
